FadD28 binding: inhibitors of Mycobacterium tuberculosis FadD28 bisubstrate binding. FadD28 bisubstrate probe binding, fluorescence polarization. inhibition, % at 12.5 µM. 0.22% of 360,000 active. AID 588549; in the data active = inhibition above about 8.5%, passing the limit was not always enough
GDH-TPI counter: inhibits GDH-TPI coupling enzymes, artifact for Mtb FBA screen; 1.2% of 360,000 active; inhibition, % at 4.8 µM; AID 588335; GDH-TPI coupled enzyme counterscreen, NADH absorbance; in the data active = inhibition above about 30%;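 note: 0% = DMSO wells and 100% = wells lacking the enzyme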
Mtb hypoxia rep: Mtb hypoxia fluorescent reporter inhibition; 0.1% of 300,000 active; AID 1159583; M. tuberculosis hypoxia-regulated fluorescent reporter, fluorescence; fluorescence inhibition, % (concentration not given with the values); in the data active = fluorescence inhibition mostly above about 23%, no sharp cut-off; inactive = mostly below about 17%
Mtb FBA inh: Mtb fructose-bisphosphate aldolase inhibition; 2.3% of 360,000 active; inhibition, % at 1 µM; purified M. tuberculosis FBA, fluorescence read-out; AID 588726; in the data active = inhibition above about 27%;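 note: 0% = vehicle and 100% = reference inhibitor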
Target sequence (P9WQA3 whole entry, looked up): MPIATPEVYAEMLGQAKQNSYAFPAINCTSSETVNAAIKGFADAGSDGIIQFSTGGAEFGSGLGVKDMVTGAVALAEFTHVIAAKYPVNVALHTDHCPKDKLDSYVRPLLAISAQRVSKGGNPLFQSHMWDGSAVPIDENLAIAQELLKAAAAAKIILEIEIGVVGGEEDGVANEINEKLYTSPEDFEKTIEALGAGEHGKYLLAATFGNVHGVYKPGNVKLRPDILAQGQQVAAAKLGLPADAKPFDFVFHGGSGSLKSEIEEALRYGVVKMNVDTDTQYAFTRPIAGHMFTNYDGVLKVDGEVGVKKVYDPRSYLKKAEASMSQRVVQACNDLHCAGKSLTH
Mtb BioA inh: BioA (M. tuberculosis) enzyme inhibition | purified M. tuberculosis BioA enzyme, plate reader | inhibition, % at 9.99 µM | 0.096% of 360,000 active; in the data active = inhibition above about 40%
Starred values were filed as active, the others as inactive. A selection: hits, their analogues and other compounds. The true share with any hit is near 2.9%.

Screening COc1ccc(S(=O)(=O)N(C)C[C@H]2Oc3ccc(N(C)C)cc3CC(=O)N([C@@H](C)CO)C[C@@H]2C)cc1 returned Mtb BioA inh 0.
For NC(=O)c1cc2nc(-c3ccco3)cc(C(F)(F)F)n2n1 the results were FadD28 binding -1, GDH-TPI counter 28, Mtb hypoxia rep 16 and Mtb FBA inh 24.
Screening O=[N+]([O-])c1ccc(Oc2cccnc2)c([N+](=O)[O-])c1 returned FadD28 binding -4, GDH-TPI counter 2 and Mtb FBA inh -2.
O=C(N/N=C/c1cccnc1)c1cc2c(ccc3ccccc32)o1 was read as FadD28 binding -5, GDH-TPI counter 32*, Mtb FBA inh 7 and Mtb BioA inh 0.
CC(=NCCCn1ccnc1)c1c(-c2ccccc2)[nH]n(-c2nc3ccccc3s2)c1=O was read as FadD28 binding -6, GDH-TPI counter 10, Mtb hypoxia rep 20, Mtb FBA inh -1 and Mtb BioA inh 41*.
For CCOC(=O)c1sc(N)c(C(N)=O)c1C the results were FadD28 binding -3, GDH-TPI counter 12, Mtb hypoxia rep 3, Mtb FBA inh 1 and Mtb BioA inh -2.
Screening COCCN1C(=O)NC(c2ccco2)C(C(=O)OC)=C1C (stereo not drawn) returned Mtb hypoxia rep 10.
For Cn1c(=O)c2cc(NC(=O)NCCc3cccs3)ccc2n1-c1ccc(C(C)(C)C)cc1 the results were FadD28 binding -4, GDH-TPI counter -5, Mtb FBA inh 26 and Mtb BioA inh -2.
Screening C#CCOCCOCCOCCNc1nc(N2CCN(C(=O)C(CCCCN)n3cc(C(N)CC(N)=O)nn3)CC2)nc(N2CCN(C(=O)C(CCCCN)n3cc(C(N)C(C)CC)nn3)CC2)n1 (stereo not drawn) returned Mtb hypoxia rep 4.
Screening O=C(N/N=C\c1c[nH]c2ccccc12)c1ccc(O)cc1 returned FadD28 binding -3, GDH-TPI counter 32*, Mtb FBA inh 0 and Mtb BioA inh -1.
For Nc1cc(C(F)(F)F)ccc1C(=O)O the results were FadD28 binding 3, GDH-TPI counter 9, Mtb FBA inh 76* and Mtb BioA inh -1.
`COC(=O)C1=CN(C2CC2)C=C(C(=O)OC)C1c1ccccc1OC` gave FadD28 binding -1, GDH-TPI counter 8, Mtb hypoxia rep 4 and Mtb FBA inh 157*.
Screening Cc1c(/C=N/NC(=O)c2ccc(Br)o2)cnn1C returned FadD28 binding -2, GDH-TPI counter 9, Mtb FBA inh 127* and Mtb BioA inh 4.
Screening COc1cc(C(=O)N/N=C/c2cn(Cc3ccccc3)c3ccccc23)ccc1O returned FadD28 binding 1, GDH-TPI counter 37*, Mtb FBA inh -1 and Mtb BioA inh 0.
For NS(=O)(=O)c1ccc(CNC(=O)C(Cc2ccccc2)NS(=O)(=O)c2ccccc2F)cc1 (stereo not drawn) the results were FadD28 binding 16*, GDH-TPI counter 0, Mtb hypoxia rep 3 and Mtb FBA inh 0.
Screening CCCc1c(C)nn(C(=O)C(C#N)=NNc2ccccc2[N+](=O)[O-])c1C returned Mtb hypoxia rep 4.
For COc1cc(/C=C/C(C)=NNc2ccccc2)ccc1O the results were FadD28 binding 0, GDH-TPI counter 32*, Mtb hypoxia rep 19, Mtb FBA inh 1 and Mtb BioA inh -1.
For Clc1ccc2c(SCC3CO3)c3ccccc3nc2c1 (stereo not drawn) the results were FadD28 binding -2, GDH-TPI counter 15 and Mtb FBA inh 122*.
Screening COC(=O)c1c(NC(=O)CN2C(=O)NC3(CCCCC3C)C2=O)sc2c1CCC2 (stereo not drawn) returned FadD28 binding 0, GDH-TPI counter 18, Mtb hypoxia rep 29*, Mtb FBA inh 0 and Mtb BioA inh -1.
Cc1ccc(S(=O)(=O)c2c(C)nn(C(C)(C)C)c2OC(=O)c2ccc(Br)o2)cc1 was read as FadD28 binding -1, GDH-TPI counter 5 and Mtb FBA inh -1.
`CCOc1ccc(/C=N/NC(=O)c2cc3c(OC)cc(OC)c(OC)c3[nH]2)cc1` gave FadD28 binding 1, GDH-TPI counter 34*, Mtb FBA inh 1 and Mtb BioA inh -1.
For CCCN(C)C[C@H]1Oc2ncc(-c3ccncc3)cc2C(=O)N([C@@H](C)CO)C[C@@H]1C the results were Mtb BioA inh -3.

Bioassay records from PubChem.
